The supplement of paper PMC3545927
The other results are listed elsewhere or left out. How many sequences the whole screen found active is unknown.

Target: furin, P09958
Assay: furin cleavage Z-score vs untreated control; higher = more cleavage, active = 3.5 or more, inactive = 1 or less, 8 variable residues between constant flanks
How it was run: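 The cleavage Z-score was derived for purified furin acting on 8-mer peptides held on magnetic beads and fused to a cDNA oligonucleotide. Digests lasted 7.5, 15 or 30 min at 1:10 enzyme:substrate in 50 mM HEPES pH 7.5 with CaCl2 and NaCl. Sequencing counts of released DNA, log-transformed against furin-free reactions, were lowess-adjusted and scaled by median absolute deviation.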

furin, P09958, sequence (P09958 whole entry): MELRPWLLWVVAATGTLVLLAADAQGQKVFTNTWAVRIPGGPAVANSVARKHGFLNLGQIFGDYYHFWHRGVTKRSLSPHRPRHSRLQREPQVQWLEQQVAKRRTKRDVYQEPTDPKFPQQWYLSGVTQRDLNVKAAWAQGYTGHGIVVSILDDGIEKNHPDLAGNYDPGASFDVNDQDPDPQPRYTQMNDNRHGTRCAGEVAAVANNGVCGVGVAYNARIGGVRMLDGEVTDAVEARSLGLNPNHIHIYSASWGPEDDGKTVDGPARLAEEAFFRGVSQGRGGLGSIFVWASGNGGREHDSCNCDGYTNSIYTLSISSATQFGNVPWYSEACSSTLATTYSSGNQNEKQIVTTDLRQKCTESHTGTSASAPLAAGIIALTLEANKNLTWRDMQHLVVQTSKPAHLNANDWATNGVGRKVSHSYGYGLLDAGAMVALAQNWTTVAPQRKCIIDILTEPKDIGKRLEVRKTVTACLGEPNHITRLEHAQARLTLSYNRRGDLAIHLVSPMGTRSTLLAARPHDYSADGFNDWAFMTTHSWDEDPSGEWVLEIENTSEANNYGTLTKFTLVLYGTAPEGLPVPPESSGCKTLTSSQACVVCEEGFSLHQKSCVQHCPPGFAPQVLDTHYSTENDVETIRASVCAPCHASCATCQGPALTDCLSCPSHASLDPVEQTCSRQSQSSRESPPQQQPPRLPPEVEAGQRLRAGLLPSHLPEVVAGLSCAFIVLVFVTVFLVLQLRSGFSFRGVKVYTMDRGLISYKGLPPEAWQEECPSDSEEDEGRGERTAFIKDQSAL

| Sequence | furin cleavage Z-score (7.5 min) | furin cleavage Z-score (15 min) | furin cleavage Z-score (30 min) |
| --- | --- | --- | --- |
| CATTPCSGKWAGNASASA [HC1914] | -1.59 (inactive) | 1.19 | -1.38 (inactive) |
| CAPPQPEYDLAGNASASA [HC1547] | -0.102 (inactive) | 2.02 | -0.964 (inactive) |
| CAVQARDLGPAGNASASA [FS-1874] | -2.04 (inactive) | -0.417 (inactive) | -1.57 (inactive) |
| CAEVVTSTWCAGNASASA [HC2260] | -0.517 (inactive) | 2.75 | 0.14 (inactive) |
| CARVRRAAAEAGNASASA [FS-2104] | 12.4 (active) | 11.6 (active) | 8.72 (active) |
| CARVRRRLDLAGNASASA [FS-2843] | 2.08 | 5.18 (active) | 6.19 (active) |
| CAASKVKANLAGNASASA [HC1408] | 2.23 | 1.5 | -1.01 (inactive) |
| CARETRSFTKAGNASASA [FS-1699] | -0.268 (inactive) | -1.13 (inactive) | 0.163 (inactive) |
| CARETRYVELAGNASASA [FS-2918] | 0.274 (inactive) | 0.951 (inactive) | 1.86 |
| CAHKKRSARDAGNASASA [FS-1338] | 9.15 (active) | 11 (active) | 8.17 (active) |
| CARETRSARDAGNASASA [FS-186] | 4.31 (active) | 4.67 (active) | 5.64 (active) |
| CAAYALDTEVAGNASASA [HC564] | -0.288 (inactive) | -0.347 (inactive) | 0.258 (inactive) |
| CAMEECSQALAGNASASA [HC1743] | 1.12 | 0.147 (inactive) | 0.968 (inactive) |
| CARTKRSWVWAGNASASA [FS-2613] | 2.5 | 3.65 (active) | 6.25 (active) |
| CARTKRGWMWAGNASASA [FS-2828] | -0.833 (inactive) | 1.19 | 3.46 |
| CARTRRSWVWAGNASASA [FS-2385] | 0.299 (inactive) | -0.875 (inactive) | 3.19 |
| CADTEVVTSTAGNASASA [HC2298] | -0.856 (inactive) | -0.105 (inactive) | -0.202 (inactive) |
| CARTKRSSTTAGNASASA [FS-3108] | 6.96 (active) | 8.23 (active) | 7.55 (active) |
| CARTKRHRSTAGNASASA [FS-2829] | 2.1 | 4.17 (active) | 5.45 (active) |
| CARTKKSSVQAGNASASA [FS-1841] | 0.0621 (inactive) | -0.697 (inactive) | -0.462 (inactive) |
| CARTKRFSHTAGNASASA [FS-2827] | 1.99 | 3.53 (active) | 5.48 (active) |
| CARACRGVTTAGNASASA [FS-2880] | 0.00727 (inactive) | -0.299 (inactive) | 0.871 (inactive) |
| CARTRRISQTAGNASASA [FS-2468] | -0.0765 (inactive) | 0.134 (inactive) | 0.486 (inactive) |

| Sequence | furin cleavage Z-score (7.5 min) | furin cleavage Z-score (15 min) | furin cleavage Z-score (30 min) |
| --- | --- | --- | --- |
| CAPSKRGNSTAGNASASA [FS-2877] | -0.745 (inactive) | -0.0005 (inactive) | 0.164 (inactive) |
| CATEECSQHLAGNASASA [HC1678] | -0.115 (inactive) | 0.32 (inactive) | 0.469 (inactive) |
| CAVVCYSMSYAGNASASA [HC97] | -0.487 (inactive) | -0.359 (inactive) | 1.4 |
| CAEVVMSTWVAGNASASA [HC128] | -0.73 (inactive) | -0.446 (inactive) | -0.0354 (inactive) |
| CASRYRFIRSAGNASASA [FS-1089] | 9.42 (active) | 10.5 (active) | 7.95 (active) |
| CASRYRFVRSAGNASASA [FS-1090] | 10.3 (active) | 8.88 (active) | 7.53 (active) |
| CATPEDFVRSAGNASASA [FS-920] | -0.0484 (inactive) | -0.138 (inactive) | -0.221 (inactive) |
| CAFRIRTIRSAGNASASA [FS-772] | 12.7 (active) | 13.4 (active) | 9.8 (active) |
| CAFVCCSMSYAGNASASA [HC1987] | 1.81 | -0.389 (inactive) | -0.812 (inactive) |
| CAEVVTSTWLAGNASASA [HC2245] | 0.791 (inactive) | 0.0846 (inactive) | 0.0471 (inactive) |
| CAEMEECSQHAGNASASA [HC1014] | -0.42 (inactive) | 0.366 (inactive) | 1.51 |
| CARPRRMTPFAGNASASA [FS-2744] | 2.59 | 4.44 (active) | 4.82 (active) |
| CARPRREAPFAGNASASA [FS-2742] | 9.78 (active) | 10.3 (active) | 8.49 (active) |
| CAPPCKPLLRAGNASASA [HC1228] | 0.659 (inactive) | 0.392 (inactive) | 0.118 (inactive) |
| CAEVSTSTWVAGNASASA [HC2197] | -0.613 (inactive) | 0.268 (inactive) | -1.55 (inactive) |
| CATTWCSGSWAGNASASA [HC1868] | -0.625 (inactive) | -0.0771 (inactive) | -0.259 (inactive) |
| CAVVCCSGSYAGNASASA [HC2056] | -1.92 (inactive) | -0.697 (inactive) | -1.32 (inactive) |
| CALNGREHRSAGNASASA [FS-353] | 0.641 (inactive) | -0.584 (inactive) | -0.522 (inactive) |
| CAKKGRNRRTAGNASASA [FS-935] | 9.29 (active) | 8.34 (active) | 7.42 (active) |
| CALNGRCRRTAGNASASA [FS-134] | 6.57 (active) | 6.93 (active) | 8.18 (active) |
| CAKKGRGKRTAGNASASA [FS-41] | 6.83 (active) | 9.38 (active) | 6.62 (active) |
| CAVTSRSFRTAGNASASA [FS-894] | 1.05 | -0.0745 (inactive) | -0.661 (inactive) |
| CAPKGRGKRRAGNASASA [FS-1241] | 3.48 | 3.42 | 4.16 (active) |
